A selection: hits, their analogues and other compounds. The true share with any hit is near 3.4%.
FXN GAA850 act – FXN promoter activators, primary screen, cell-based, luciferase luminescence, HEK293 lucGAA850; HEK293 lucGAA850 FXN promoter luciferase reporter, 24 h; percent of 10 µM SAHA response; actives 0.56% (n = 360,000); activation, % at 6 µM;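 active = activation above the average of all compounds screened plus 3 SD, cutoff fixed separately per campaign, cut at about 7.5% in these data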;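 note: 0% = DMSO wells and 100% = 10 µM SAHA wells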
GalR3 antag – GalR3 antagonists in HEK293 cells, primary screen, cell-based, fluorescence readout | HEK293 GalR3-CNG cAMP membrane potential fluorescence; galR3 body fused to GalR1 C-terminus | inhibition, % at 3 µM | actives 0.44% (n = 360,000) | AID 651719, 2012;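 active = inhibition above the screen-wide average plus 3 SD, cut at about 13% in these data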;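 note: forskolin and galanin both at EC90 stimulate the cells; cAMP rise reported by CNG channel membrane potential dye signal; 0% = forskolin plus galanin with DMSO and 100% = forskolin alone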
SMARCA2 activ – SMARCA2 (BRM) function activators, primary screen, cell-based, luminescence, high throughput. MG213 cells, MMTV-luciferase reporter, dexamethasone, overnight. activation, % at 9.1 µM. actives 1% (n = 370,000); in the data active = activation above about 7.8%;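 note: 0% = vehicle wells and 100% = reference activator wells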
H9c2 protect – cardioprotection against H2O2-induced cell death, primary screen, uHTS, H9c2 cells, ATPLite luminescence | H9c2 cardiomyocytes, H2O2 injury protection, 2 h | protection from H2O2 cell death, % at 20 µM | actives 0.63% (n = 360,000);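 active = compounds giving at least 50% protection of heart cells from peroxide-induced death in the single-dose screen, raw or plate-pattern-corrected value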;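 note: 0% = DMSO wells with peroxide and 100% = DMSO wells without peroxide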
Gli-Sufu block – Gli-Sufu pathway antagonists, primary screen, luciferase luminescence, Sufu-KO-LIGHT cells, uHTS. AID 588413, 2011. actives 0.74% (n = 340,000). Sufu-KO-LIGHT fibroblasts, Gli luciferase reporter luminescence. inhibition, % at 5 µM;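 active = inhibition above about 55%, limit read from the data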;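 note: 0% = DMSO-treated cells and 100% = wells with medium but no cells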
COUP-TFII inh – NR2F2 transcriptional activity inhibitors, primary screen, cell-based, luciferase reporter, HEK293T, luminescence | COUP transcription factor 2 (Homo sapiens), P24468 | HEK293T NGFI-A luciferase reporter | inhibition, % at 8.6 µM | actives 0.7% (n = 370,000);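 active = inhibition above a per-plate cutoff, mean inhibition of test wells between control levels plus 3 SD, cut at about 38% in these data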;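 note: cells cotransfected with COUP-TFII expression vector driving the NGFI-A reporter; 0% = median of COUP-TF2 test wells and 100% = reporter-only cells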
Target sequence (P24468 whole entry, looked up): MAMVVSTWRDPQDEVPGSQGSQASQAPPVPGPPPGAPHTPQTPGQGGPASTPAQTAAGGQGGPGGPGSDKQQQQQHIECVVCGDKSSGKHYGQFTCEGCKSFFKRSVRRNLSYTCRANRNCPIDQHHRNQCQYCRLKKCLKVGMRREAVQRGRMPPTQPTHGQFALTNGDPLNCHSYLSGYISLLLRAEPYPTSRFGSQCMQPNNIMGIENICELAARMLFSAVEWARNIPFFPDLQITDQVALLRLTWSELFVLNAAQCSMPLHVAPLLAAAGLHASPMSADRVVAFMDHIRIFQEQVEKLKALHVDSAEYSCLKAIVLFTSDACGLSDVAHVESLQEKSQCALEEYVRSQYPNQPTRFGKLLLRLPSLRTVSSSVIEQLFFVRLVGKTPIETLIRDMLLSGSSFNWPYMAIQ
GAA30 FXN cntr – GAA30 FXN promoter activators, confirmation, counter-screen for GAA850 frataxin promoter activator project, cell-based, luminescence, HEK293, lucGAA30, triplicate. HEK293 lucGAA30 FXN promoter luciferase, 24 h; DMSO = 0%, 5 µM ipriflavone = 100%. activation, % at 6 µM. shares compounds with FXN GAA850 act. actives 66% (n = 1,900);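 active = mean activation above the mean of solvent-only control wells plus 3 SD, cut at about 22% in these data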;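 note: counterscreen of GAA850 promoter hits where activity marks nonselective or luminescence artifacts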
FXN GAA850 conf – FXN GAA850 promoter activators in reporter cells, confirmation, cell-based, luminescence, HEK293 lucGAA850, triplicate. activation, % at 6 µM. shares compounds with FXN GAA850 act. HEK293 lucGAA850 FXN promoter luciferase reporter, 24 h; 100% = activation by SAHA. actives 86% (n = 1,900);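 active = mean activation above a set limit taken from the primary screen, cut at about 8% in these data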;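 note: 0% = DMSO wells and 100% = 10 µM SAHA wells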
An asterisk follows results filed as active; nt = no result given.

SMILES	FXN GAA850 act	GalR3 antag	SMARCA2 activ	H9c2 protect	Gli-Sufu block	COUP-TFII inh	GAA30 FXN cntr	FXN GAA850 conf
O=C(c1ccco1)N1CCN(C(=O)c2ccc(-c3ccccc3Cl)o2)CC1	7.6*	-5	3	9	-27	-29	88*	30*
Clc1ccc(COn2c(-c3ccc(Cl)cc3)nc3ccccc32)cc1	1	-8	3	-11	-9	24	nt	nt
Cc1ncoc1C(=O)N1CCc2c([nH]c3ccccc23)C1c1ccccc1F (stereo not drawn)	-1	-6	0	-1	-4	-2	nt	nt
CCOC(=O)c1cnc(-c2ccccc2)nc1N(C)C	8.7*	-8	3	-3	-60	-27	120*	41*
Cc1ccc(Cn2c(=O)n(C)c(=O)c3sccc32)cc1	2	-11	-2	-2	22	-4	nt	nt
CS(=O)(=O)c1nc(-c2ccccc2)cc(C(F)(F)F)n1	25*	23*	-10	-38	23	-71	-82	-27
O=c1c2c3c(sc2nc2n1N=C(c1cccs1)CS2)CCCC3	9.6*	-1	3	-30	8	-22	87*	40*
O=C(Nc1ccc(-c2nc3ccc(NC(=O)c4cccs4)cc3[nH]2)cc1)c1cccs1	15*	-5	9.1*	46	25	-71	3	32*
COc1ccc(/C=N/NC(=O)c2cc(-c3ccc(C)cc3C)nc3ccccc23)cc1COC(C)=O	-3	-2	0	-9	-1	12	nt	nt
CN(C(=O)COC(=O)CCc1nc2ccccc2c(=O)[nH]1)C1CCS(=O)(=O)C1 (stereo not drawn)	1	-8	0	30	2	-11	nt	nt
COc1ccc(C(=O)N2CCCCCC2)cc1S(=O)(=O)N1CCOCC1	0	-7	-2	0	27	11	nt	nt
O=C1C(=Cc2ccc(Cl)cc2)Cc2ccccc21	nt	-6	-3	nt	nt	-31	nt	nt
Oc1ccc(/C=N/N2CCCCC2)cc1O	12*	-5	0	69*	6	6	55*	28*
O=C(COc1ccccc1)Nc1ccccc1C(=O)NCc1ccco1	8.4*	-2	-3	2	-2	22	41*	16*
CCN(CC)S(=O)(=O)c1cccc(C(=O)NNC(=O)c2ccc3[nH]c(=O)c(=O)[nH]c3c2)c1	2	-5	-4	-1	0	-10	nt	nt
O=C(COC(=O)CCc1nc2ccccc2c(=O)[nH]1)NC(=O)NC1CCCC1	2	-1	-3	34	34	-18	nt	nt
O=C(Nc1ccon1)c1cc2c(s1)CCCCCC2	8.8*	-7	6	-6	-57	-52	113*	36*
COc1ccccc1NS(=O)(=O)c1cc(C(=O)N2CCCC2)ccc1C	1	-4	-3	4	-1	-13	nt	nt
COc1ccc(S(=O)(=O)N2CCCCC2)cc1NC(=O)Cc1sc(C)nc1-c1ccc(F)cc1	13*	-3	3	-5	3	28	22*	11*
CC1(C)c2ssc(=S)c2-c2ccccc2N1C(=O)CSC1=NCCS1	0	-4	-1	-10	11	3	nt	nt
CC(=O)N(C1CC(C)C(C#N)(C#N)C1(C#N)C#N)N(C)C (stereo not drawn)	9.9*	-8	3	-11	1	-5	-99	-31
CCOc1ccc(-n2c(SCc3nc4ccccc4[nH]3)nnc2-c2cccc(Cl)c2)cc1	nt	nt	0	nt	nt	20	nt	nt
Cc1cc(C)cc(Cn2cc(CN3CC(N4CCSCC4)CS3(=O)=O)nn2)c1 (stereo not drawn)	nt	-6	-4	nt	nt	13	nt	nt
Cc1cc(C(=O)N/N=C/c2ccc(Cl)c([N+](=O)[O-])c2)c(C)n1-c1ccc(F)cc1	9.1*	-3	-2	2	10	-15	-3	12*
CCc1ccc(S(=O)(=O)NCCc2cn3ccc(C)cc3n2)s1	0	-7	1	-7	-7	6	nt	nt
SMILES	FXN GAA850 act	GalR3 antag	SMARCA2 activ	H9c2 protect	Gli-Sufu block	COUP-TFII inh	GAA30 FXN cntr	FXN GAA850 conf
CCOC(=O)CC[C@@H]1CC[C@]2(CCCN(C(=O)c3ccc4ccccc4n3)C2)O1	nt	nt	-4	nt	nt	13	nt	nt
Cc1cccc2cc(CN(C(=O)c3cnccn3)C3CCCCC3)c(Cl)nc12	7.6*	-10	-2	-6	11	12	11	5
NC(=O)NN=C1CCC(OCc2ccccc2)CC1CC(=O)O (stereo not drawn)	nt	-1	-4	0	nt	-6	nt	nt
CC[C@@]1(C(=O)OC)N[C@H](CN(C)C(=O)Nc2ccc(Cl)cc2)[C@@H]2C(=O)N(Cc3ccccc3)C(=O)[C@@H]21	17*	-4	-4	1	-1	10	22	11*
CC(C)(C)N1C(=O)[C@H]2[C@@H](c3ccc(Br)cc3)N3C(=O)N(c4cccc(Br)c4)C(=O)[C@@]3(Cc3ccccc3)[C@H]2C1=O	15*	nt	nt	6	8	nt	14	11*
O=[N+]([O-])/C=C\c1ccc(N2CCCC2)c(F)c1	8.6*	nt	nt	-17	-19	nt	19	31*
COc1ccc(C(=O)Cn2cnc3ccccc3c2=O)c(OC)c1	7.7*	3	2	-5	-61	-11	57*	24*
O=C(NCCN1CCOCC1)NC1(C(F)(F)F)Oc2ccc(Cl)cc2O1 (stereo not drawn)	15*	-6	-2	46	35	-25	36*	20*
CN(C)c1ccc(C(=O)NC2CCCCN(Cc3ccc(Cl)cc3)C2=O)cc1 (stereo not drawn)	nt	nt	1	nt	nt	-21	nt	nt
COCC1OC(OC(C)C(O)c2cnc3nc(N)[nH]c(=O)c3n2)C(O)C(OC)C1O (stereo not drawn)	1	-7	1	-1	nt	0	nt	nt

Compound activity as filed in PubChem.
